Seven molecules from PubChem BioAssay (NCI) can be followed below.

Test systems include NCI-H23 lung; NCI-H226 lung; NCI-H322M lung; HOP-62 NSCLC; NCI-H460 lung; HOP-92 NSCLC; NCI-H522 lung; A549/ATCC NSCLC; 786-0 renal; COLO 205 colon; DU-145 prostate; K-562 leukemia; MALME-3M melanoma; MDA-MB-231 breast; RXF 393 renal; SF-268 CNS; SF-295 CNS; SF-539 CNS; UACC-257 melanoma; M14 melanoma.
Holding throughout (test): NCI-60 one-dose screen, 48 h (100 = growth as untreated, 0 = no growth, -100 = all killed)
Holding throughout (conditions): 10 µM unless noted

This is part of a sample that, as a whole, favours compounds with a hit. Of some 83,000 tested, about 20% had one in any assay.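 Note: values are percent growth. 100 is the growth of untreated cells, values between 100 and 0 indicate rising inhibition; between -100 and 0 indicates cell death.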 Unmarked numbers belong to inactive results. The source made the active and inactive calls. The calls were made as follows: active = growth percent below 10; inactive = the rest.

In the case of `CCOC(=O)C1=C(C)N=C2SC=C(c3ccccc3)N2[C@H]1c1cn[nH]c1-c1ccc(Cl)cc1`, the growth in the assay on NCI-H23 lung was 51.2%; in the assay on NCI-H226 lung, 66.4%; in the assay with NCI-H322M lung, 78.7%; with HOP-62 NSCLC it was 63%; in the assay with NCI-H460 lung, 43.3%; in the assay on HOP-92 NSCLC it was -1.56% (active). For the same molecule, the growth in the assay with NCI-H522 lung was -56.8% (active); in the assay with A549/ATCC NSCLC, 56.4%; in the assay on 786-0 renal, 49.6%; in the assay on COLO 205 colon it was 57.1%; in the assay on DU-145 prostate it was 64.6%; in the assay with K-562 leukemia, 40.5%. The growth is -27.9% (active) with MALME-3M melanoma; 41.9% with MDA-MB-231 breast; 61.2% in the assay with RXF 393 renal; 44.8% in the assay on SF-268 CNS; 41% with SF-295 CNS; 44.4% in the assay on SF-539 CNS. The results for the growth with UACC-257 melanoma and in the assay with M14 melanoma were 52.6% and 47.7%, respectively.
With `O=C(Nc1ccccc1O)c1ccccc1Nc1ccnc(C(F)(F)F)c1`, the growth in the assay on NCI-H23 lung is 94.5%; with NCI-H226 lung, 70.4%; in the assay on NCI-H322M lung, 114%; in the assay on HOP-62 NSCLC it was 99.5%; with NCI-H460 lung it was 97.3%; with HOP-92 NSCLC it was 88%. In addition, the growth with NCI-H522 lung is 83.9%; in the assay with A549/ATCC NSCLC, 114%; with 786-0 renal, 104%; in the assay on COLO 205 colon, 148%; in the assay on DU-145 prostate it was 104%; in the assay on K-562 leukemia it was 86.2%. The growth is 112% in the assay with MALME-3M melanoma; 82.5% in the assay on MDA-MB-231 breast; 108% in the assay on RXF 393 renal; 113% with SF-268 CNS; 107% in the assay on SF-295 CNS; 89.1% in the assay with SF-539 CNS. Moreover, the growth with UACC-257 melanoma is 106%; with M14 melanoma, 98.6%.
For `O=C1/C(=C/c2ccccc2[N+](=O)[O-])COc2ccc(O)cc21`, the growth with NCI-H23 lung is 18.8%; in the assay on NCI-H226 lung, 66.4%; with NCI-H322M lung it was 60.9%; with HOP-62 NSCLC, 29.1%; with NCI-H460 lung, 29%; with HOP-92 NSCLC it was 40%. The growth was -40.8% (active) in the assay with NCI-H522 lung; 54.1% in the assay with A549/ATCC NSCLC; -41.3% (active) with 786-0 renal; -32.6% (active) with COLO 205 colon; 18.1% with DU-145 prostate; 14.8% in the assay with K-562 leukemia. In addition, the growth in the assay on MALME-3M melanoma was -56.9% (active); with MDA-MB-231 breast, -16.2% (active); in the assay with RXF 393 renal, -9.95% (active); with SF-268 CNS, 58.8%; in the assay with SF-295 CNS, 81.1%; in the assay with SF-539 CNS it was -49.9% (active). Moreover, the growth in the assay with UACC-257 melanoma was 0.865% (active); in the assay on M14 melanoma, -10.9% (active).
As for `CC1CN=C(c2cccc(-c3ccc(-c4ccccc4)o3)c2)N1` (stereo not given), the growth in the assay on NCI-H23 lung is 27.6%; in the assay with NCI-H226 lung, 30%; in the assay on NCI-H322M lung, 4.39% (active); in the assay with HOP-62 NSCLC, 39.9%; with NCI-H460 lung it was -25.5% (active); in the assay with HOP-92 NSCLC, -13.1% (active). The growth with NCI-H522 lung was -64.5% (active); with A549/ATCC NSCLC, 12.2%; with 786-0 renal it was -43.6% (active); with COLO 205 colon, -82.6% (active); with DU-145 prostate it was 37.4%; in the assay with K-562 leukemia, -38.2% (active). The growth was -85.2% (active) with MALME-3M melanoma; -51.5% (active) with MDA-MB-231 breast; -67.8% (active) in the assay with RXF 393 renal; 3.07% (active) in the assay with SF-268 CNS; -49.1% (active) with SF-295 CNS; -72.2% (active) in the assay on SF-539 CNS. For the same molecule, the growth in the assay on UACC-257 melanoma is -58.5% (active); in the assay on M14 melanoma it was -67.2% (active).
As for `O=C1Nc2ccc(F)cc2/C1=C\c1nc(-c2ccccc2F)n2ccccc12`, the growth is 75.9% in the assay on NCI-H23 lung; 104% with NCI-H226 lung; 91.7% in the assay with NCI-H322M lung; 94.4% with HOP-62 NSCLC; 50.5% with NCI-H460 lung; 79.8% in the assay with HOP-92 NSCLC. Further, the growth in the assay with NCI-H522 lung is 52.1%; with A549/ATCC NSCLC it was 86.1%; in the assay with 786-0 renal, 105%; in the assay on COLO 205 colon, 93%; in the assay with DU-145 prostate it was -7.63% (active); in the assay on K-562 leukemia, 102%. Also, the growth with MALME-3M melanoma is 83.3%; in the assay on MDA-MB-231 breast, 98.5%; with RXF 393 renal, 84.5%; with SF-268 CNS it was 85.1%; with SF-295 CNS, 104%; with SF-539 CNS it was 64.7%. The results for the growth in the assay on UACC-257 melanoma and in the assay with M14 melanoma were 96.2% and 97%, respectively.
With `CCOC(=O)c1c2c(n3ccccc13)C(=O)c1ncccc1C2=O`, the growth with NCI-H23 lung is 4.7% (active); in the assay with NCI-H226 lung, 9.64% (active); in the assay with NCI-H322M lung, 11.4%; with HOP-62 NSCLC it was -11.7% (active); in the assay with NCI-H460 lung it was 1.12% (active); in the assay on HOP-92 NSCLC it was 28.4%. Further, the growth with NCI-H522 lung is -22.2% (active); in the assay with A549/ATCC NSCLC it was 8.27% (active); with 786-0 renal, 2.37% (active); with COLO 205 colon it was 20.7%; in the assay on DU-145 prostate it was 8.05% (active); in the assay with K-562 leukemia it was 11.2%. Moreover, the growth was 18.1% in the assay on MALME-3M melanoma; 13.4% with MDA-MB-231 breast; 25% in the assay on RXF 393 renal; 20% with SF-268 CNS; 22.3% in the assay with SF-295 CNS; -2.14% (active) with SF-539 CNS. Further, the growth in the assay with UACC-257 melanoma is -3.95% (active); in the assay with M14 melanoma, -37.6% (active).
Turning to `CCSC1=CC(=O)c2ccccc2C1=O`, the growth with NCI-H23 lung is 85.9%; with NCI-H226 lung it was 88.4%; with NCI-H322M lung it was 94.6%; in the assay on HOP-62 NSCLC, 76.8%; with NCI-H460 lung, 112%; in the assay with HOP-92 NSCLC, -2.5% (active). Also, the growth in the assay with NCI-H522 lung was -20.9% (active); in the assay with A549/ATCC NSCLC, 93.2%; with 786-0 renal, 111%; with COLO 205 colon, 96.9%; in the assay with DU-145 prostate, 95.1%; with K-562 leukemia, 2.73% (active). In addition, the growth in the assay with MALME-3M melanoma was 14%; with MDA-MB-231 breast it was 3.95% (active); in the assay on RXF 393 renal it was 42.8%; with SF-268 CNS it was 76.5%; in the assay on SF-295 CNS it was 97.2%; in the assay on SF-539 CNS it was 106%. Also, the growth in the assay with UACC-257 melanoma was 83.1%; in the assay on M14 melanoma, 84.1%.
